From PubChem BioAssay
hgDAF-12 ag = activates the H. glycines DAF-12 receptor ligand-binding domain; HEK293 GAL4-hgDAF12 UAS-luciferase reporter, agonist luminescence; normalized to butyrate control; activation, % at 6.8 µM; 370,000 tested, 1.8% active; AID 687014;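 active = activation above a cutoff set at the mean of all screened compounds plus 3 SD, cut at about 10% in these data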;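 also: 0% = DMSO wells and 100% = sodium butyrate wells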
DAX1 inh-1 = inhibitors of human orphan nuclear receptor DAX1 (NR0B1). P51843. inhibition, % at 6.75 µM. 340,000 tested, 0.99% active. HEK293 Gal4-DAX1 luciferase reporter, luminescence;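 active = inhibition above the mean over all tested compounds plus 3 SD, cut at about 4.2% in these data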;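 also: 0% = DAX1-transfected cells with DMSO and 100% = empty-vector control cells with DMSO; inhibition shows as a rise in luminescence from relieved DAX1 repression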
Target sequence (P51843 207-470 limits assumed): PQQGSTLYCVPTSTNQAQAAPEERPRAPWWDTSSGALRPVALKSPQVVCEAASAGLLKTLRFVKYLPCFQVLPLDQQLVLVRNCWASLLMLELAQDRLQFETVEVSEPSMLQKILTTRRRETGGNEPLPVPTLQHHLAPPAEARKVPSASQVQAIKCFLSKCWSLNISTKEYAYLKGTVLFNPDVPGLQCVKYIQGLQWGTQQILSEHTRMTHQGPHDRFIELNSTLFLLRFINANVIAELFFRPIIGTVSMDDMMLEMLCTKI
DAX1 inh-2 = inhibitors of DAX1 repression of SF-1 activated StAR promoter. HEK293T StAR-luciferase reporter, SF-1/DAX-1 repression relief. inhibition, % at 6.8 µM. 370,000 tested, 1.1% active;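 active = inhibition above the mean over all tested compounds plus 3 SD, cut at about 3.6% in these data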;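 also: 0% = DAX-1 cells with DMSO and 100% = cells lacking DAX-1 with DMSO; higher inhibition means more luminescence from relief of DAX-1 repression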
hcDAF12 agonist = H. contortus DAF-12 activation, primary screen; activation, % at 6.8 µM; 370,000 tested, 1.4% active; HEK293 hcDAF-12 lit1-tk-luc reporter, luminescence; 0% DMSO, 100% Δ7-dafachronic acid;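 active = activation above the mean of all tested compounds plus 3 SD, cut at about 5.5% in these data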;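 also: 100% = response to 3 µM Δ7-dafachronic acid high control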
ssDAF12 agonist = S. stercoralis DAF-12 activation, primary screen; HEK293 ssDAF-12/GRIP1 lit1-tk-luc reporter, luminescence; % of 3 µM dafachronic acid response; activation, % at 6.8 µM; 370,000 tested, 1% active;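 active = activation above the mean over all tested compounds plus 3 SD, cut at about 0.9% in these data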;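 also: 0% = DMSO-only wells and 100% = 3 µM delta7-dafachronic acid wells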
The depositor's hits bear a star; / = no result shown. Rows were chosen to be rich in hits. Some 4.1% of all compounds tested hit in one or more screens of this group.

SMILES	hgDAF-12 ag	DAX1 inh-1	DAX1 inh-2	hcDAF12 agonist	ssDAF12 agonist
Cc1ccc(NC(=O)CCc2c(C)nn(-c3ccc(N4CCCCC4)nn3)c2C)cc1C	3	1	2	-1	-1
Oc1ccccc1CNc1ccc(Br)cn1	12*	2	1	4	-1
Cc1nc2ccc(NC(=O)Cc3c(F)cccc3Cl)cc2s1	11*	3	2	1	-1
CCN(CC)C(=O)C1=C(C)N(Cc2ccc(OC)cc2)C(=O)C(CC(=O)NC2CC2)C1 (stereo unspecified)	0	1	1	0	0
Cc1oncc1C(=O)Nc1ccc2ccccc2c1	9	0	3.8*	3	0
COc1ccc(C[N+]2=C(N)NC3=C(C)Cn4c(=O)n(-c5ccccc5)c(=O)n4C3C2)c(OC)c1 (stereo unspecified)	1	/	-2	-1	-1
O=C(NCc1cccnc1)c1ccc2c(c1)N(Cc1ccccc1)CCS2	-1	6.0*	1	-3	-1
COc1ccc(-n2c(COc3ccc(C)cc3)nnc2SCC(=O)Nc2ccc(S(=O)(=O)Nc3cc(C)nc(C)n3)cc2)cc1	0	/	1	2	-2
Cc1c(C(=O)Nc2ccccc2N2CCN(C)CC2)oc2ccc(F)cc12	3	-1	-2	2	1.0*
O=C(NCc1cccnc1)c1ccc2sc([C@@H]3O[C@H](CO)[C@H](O)[C@H](O)[C@H]3O)nc2c1	0	/	1	1	0.9*
CC(C)n1nnnc1C1c2ccccc2C(=O)N1Cc1cccc(F)c1 (stereo unspecified)	-1	/	3.8*	2	-1
FC(F)(F)c1cc(Cc2nc3ccccc3n2C(CCc2ccccc2)c2nc3ccccc3[nH]2)cc(C(F)(F)F)c1 (stereo unspecified)	6	/	3.9*	0	-2
CC(C)(C)c1ccc(C(=O)NCC(=O)NNC(=O)c2ccccc2O)cc1	1	-1	2	0	-1
COc1ccccc1CN[C@@H]1CC[C@@]23CCCN2C(=O)CCC[C@H]3C1	4	/	/	2	-1
O=C(NC1=NCCS1)c1sc2cc(Cl)cc(Cl)c2c1Cl	0	1	0	-3	0
CCOc1cc(NC(=S)NC)c(OCC)cc1NC(=O)c1cccs1	-3	5.0*	1	2	-1
NC(Cc1ccc(F)cc1)c1csc(NC(=O)NC(c2ccccc2)c2ccccc2)n1 (stereo unspecified)	-1	/	0	-1	-1
O=C(NC1CCCCCC1)c1ccc(CS(=O)(=O)Cc2ccccc2F)o1	5	0	0	0	-1
Nc1ccc2nc(SCc3ccccc3F)sc2c1	8	3	0	5	1.0*
O=C(NCc1ccccc1)C(c1ccc(-c2ccccc2)cc1)N1CCN(C(=O)C2CCCO2)CC1 (stereo unspecified)	-2	/	-1	0	-1
O=C(O)c1ccc(-c2noc(-c3ccc(F)cc3)n2)cc1	13*	0	2	5.7*	0
Cc1ccc2cc(C=O)c(N3CCOCC3)nc2c1C	1	0	0	-1	-2
O=C(NCCC(=O)N1CCN(c2ccccc2F)CC1)c1ccco1	1	0	3.7*	1	-1
CC1CCC2(CC1)CCN(CCCOC(=O)NCc1ccc(Cl)cc1)C2=O (stereo unspecified)	0	/	-2	-2	-2
C/C=C1\NC(=O)[C@H](C)NC(=O)[C@@H](NC(=O)[C@H](Cc2ccc(O)cc2)NC(=O)[C@@H](NC(=O)/C(C)=C/C)C(C)C)[C@@H](C)OC(=O)[C@H](CC(C)C)NC(=O)[C@@H](CCC(=O)O)NC1=O	0	/	0	-1	0
SMILES	hgDAF-12 ag	DAX1 inh-1	DAX1 inh-2	hcDAF12 agonist	ssDAF12 agonist
COC(=O)C1CN(Cc2ccccc2)CCS(=O)(=O)N1Cc1ccc(C)cc1 (stereo unspecified)	-3	/	-2	-2	-2
COC(=O)c1cc(C(C)c2ccccc2O)n2ccccc12 (stereo unspecified)	-2	/	0	1	-1
C/C(=N\OC(=O)Nc1ccccc1)c1ccc(C)cc1	4	5.9*	1	1	-1
CCOc1ccc(C(=O)NC2CCCCCCC2)cc1	12*	2	3	6.1*	1
Cc1ccc(-n2c(SCC(=O)Nc3ccc(S(=O)(=O)Nc4cc(C)nc(C)n4)cc3)nnc2-c2ccc(C(C)(C)C)cc2)cc1	-1	/	-1	-2	-1
CCC(C)(C)NC(=O)CN(Cc1cccs1)C(=O)CNS(=O)(=O)c1ccc(C)cc1	0	6.4*	-1	0	-1
Cc1ccc(SCC(=O)c2ccc[nH]2)cc1	11*	1	0	0	-1
O=C(Nc1ccccc1Cl)c1cc(C2CCCCN2S(=O)(=O)c2ccc(F)cc2F)on1 (stereo unspecified)	0	/	0	-2	-1
CCOC(=O)c1sc(NC(=O)c2cccnc2)nc1C	1	2	0	5.9*	-1
COc1ccc(NC(=O)/C=C/c2cccc(F)c2)cn1	13*	2	3	2	-1
CC(/C=C/C=C/c1ccccc1)=N/NC(=O)c1ccc2c(c1)OCCO2	4	0	1	3	1.2*
Nn1c(SCC(=O)Nc2ccccc2-c2ccccc2)nnc1-c1n[nH]c2c1CCC2	-3	/	0	-3	-1
O=C1c2ccccc2NC(c2ccco2)N1O (stereo unspecified)	0	4.4*	0	0	-1
O=C(NN=C1C2CC3CC(C2)CC1C3)c1ccncc1	0	1	0	2	-1
COC(=O)[C@@]1(Sc2ccc(C)cc2)CC(=O)N(C(=O)/C=C/c2ccccc2)[C@@H]1c1ccccc1	-3	/	1	0	-1
COc1ccc(-c2ccc3sc4ccccc4c(=O)c3c2)cn1	10*	2	1	2	-1
O=C(N/N=C/c1ccc2ncccc2c1)c1ccco1	8	-2	4.2*	5	1
O=CNc1ccc2c(c1)Cc1cc([N+](=O)[O-])ccc1-2	8	-3	-4	0	-1
Cc1cccc2sc(NC(=O)c3ccc(OCC4CCCO4)cc3)nc12 (stereo unspecified)	13*	0	2	2	-1
N#Cc1ccc(/C=C2\CC3(OC(=O)c4ccc(F)cc4)CCCN2C3)cc1 (stereo unspecified)	2	/	0	-2	-1
CCOC(=O)c1cc(-c2ccccc2)n(CCC(=O)O)c1C	5	4.4*	-1	-2	-1
COC(=O)c1cccc2c1NC(=O)C2=O	0	8.0*	0	1	-1
Cc1ccc(SCC(=O)NNC(=O)c2cncc(Br)c2)cc1	-1	5.9*	0	-1	-1
CN(C)S(=O)(=O)c1ccc(C(=O)Nc2nc3ccccc3[nH]2)cc1	8	6.7*	3	1	-1
O=C(COC(=O)COc1cccc(C(F)(F)F)c1)Nc1ccc(N2CCOCC2)cc1	0	0	-2	6.1*	-1
